The full data set covers some 8,800 targets. This sample favours those with a hit. About 0.5% of all pairs of compound and target were hits. A number with no mark means an inactive call.
Columns and labels:
Experiment in all cases: log2 fold change, soluble protein after heating vs DMSO (PISA); higher = thermal stabilisation; K562 lysate, 10 uM; active = over 0.2 and 3.5 SD of the protein, either way, in both replicates (recomputed)
[1] = compound: CCCS(=O)(=O)Nc1ccc(F)c(C(=O)c2c[nH]c3ncc(-c4ccc(Cl)cc4)cc23)c1F [vemurafenib]
Summary of the method: (§1)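 Following dounce homogenisation of K562 pellets in PBS pH 7.4 with 1 mM MgCl2, crude extract at 1 mg/mL protein was incubated for 30 min with 10 μM compound. Aliquots were then heated for 3 min over 48°C-58°C and pooled, NP-40 was added to 0.5% at 4°C, and soluble protein was recovered as the supernatant at 21,000xg for 90 min. Channel-sum-equalised TMTpro 16plex LC-MS/MS quantified this protein. Each value, from duplicates, is a log-two fold change in thermal stability relative to solvent controls.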

[2] = compound: CCCS(=O)(=O)Nc1ccc(F)c(C(=O)c2c[nH]c3ncc(Cl)cc23)c1F
Summary of the method: as §1

[3] = compound: CCN(CCCOc1ccc2c(Nc3cc(CC(=O)Nc4cccc(F)c4)[nH]n3)ncnc2c1)CCOP(=O)(O)O [barasertib]
Summary of the method: as §1

[4] = compound: CC[C@@H]1C(=O)N(C)c2cnc(Nc3ccc(C(=O)NC4CCN(C)CC4)cc3OC)nc2N1C1CCCC1
Summary of the method: as §1

[5] = compound: CC[C@@H]1C(=O)N(C)c2cnc(Nc3ccc(C(=O)N[C@H]4CC[C@H](N5CCN(CC6CC6)CC5)CC4)cc3OC)nc2N1C(C)C [volasertib]
Summary of the method: as §1

[6] = compound: CCn1c(C(=O)N(C2CC2)C2CC2)cc2c3c(ncn3C)c(Nc3cc(C)n(C)n3)nc21
Summary of the method: as §1

[7] = compound: CCn1cc(-c2ccnc3[nH]c(-c4cccc(CN(C)C)c4)cc23)c(-c2ccc(NC(=O)N(C)C)cc2)n1
Summary of the method: as §1

[8] = compound: CN1CCC(CNc2ccc3ncc(-c4cccc(OC(F)(F)F)c4)n3n2)CC1
Summary of the method: as §1

[9] = compound: CN1CCN(CCOc2cc(OC3CCOCC3)c3c(Nc4c(Cl)ccc5c4OCO5)ncnc3c2)CC1 [saracatinib]
Summary of the method: as §1

[10] = compound: CN1CCN(c2nc(C3=C(c4c[nH]c5ccccc45)C(=O)NC3=O)c3ccccc3n2)CC1 [sotrastaurin]
Summary of the method: as §1

[11] = compound: CN1CC[C@H](c2c(O)cc(O)c3c(=O)cc(-c4ccccc4Cl)oc23)[C@H](O)C1 [alvocidib]
Summary of the method: as §1

[12] = compound: CN1CCc2c(c3ccccc3n2Cc2ccc(C(=O)NO)cc2)C1 [Tubastatin A]
Summary of the method: as §1

[13] = compound: CNC(=O)C1=CC=CC=C1NC2=NC(=NC=C2Cl)NC3=C(C=C(C=C3)N4CCOCC4)OC
Summary of the method: as §1

[14] = compound: CNC(=O)c1ccc(Nc2ncc(C(F)(F)F)c(NCc3nccnc3N(C)S(C)(=O)=O)n2)cc1 [defactinib]
Summary of the method: as §1

[15] = compound: CNc1nc(-c2ccc3c(N)n[nH]c3c2)cc(N2C[C@@H](C(=O)NC3CCCCC3)CC[C@H]2C)n1
Summary of the method: as §1

[16] = compound: COC(=O)N[C@@H](C)CNc1nccc(-c2cn(C(C)C)nc2-c2cc(Cl)cc(NS(C)(=O)=O)c2F)n1 [encorafenib]
Summary of the method: as §1

[17] = compound: COC(=O)[C@H](CCSC)NC(=O)C1=C(C=C(C=C1)NC[C@H](CS)N)C2=CC=CC=C2
Summary of the method: as §1

[18] = compound: COc1cc(Nc2ncc3c(n2)-c2ccc(Cl)cc2C(c2c(F)cccc2OC)=NC3)ccc1C(=O)O [alisertib]
Summary of the method: as §1

[19] = compound: COc1cc2nc(-c3cc(F)ccc3O)nc(N[C@@H]3CNC[C@H]3C(C)(C)O)c2cc1OC
Summary of the method: as §1

[20] = compound: COc1cc2ncnc(Nc3ccc(F)c(Cl)c3)c2cc1OCCCN1CCOCC1 [gefitinib]
Summary of the method: as §1

Chain of UniProt P21359 (P21359 whole entry, looked up): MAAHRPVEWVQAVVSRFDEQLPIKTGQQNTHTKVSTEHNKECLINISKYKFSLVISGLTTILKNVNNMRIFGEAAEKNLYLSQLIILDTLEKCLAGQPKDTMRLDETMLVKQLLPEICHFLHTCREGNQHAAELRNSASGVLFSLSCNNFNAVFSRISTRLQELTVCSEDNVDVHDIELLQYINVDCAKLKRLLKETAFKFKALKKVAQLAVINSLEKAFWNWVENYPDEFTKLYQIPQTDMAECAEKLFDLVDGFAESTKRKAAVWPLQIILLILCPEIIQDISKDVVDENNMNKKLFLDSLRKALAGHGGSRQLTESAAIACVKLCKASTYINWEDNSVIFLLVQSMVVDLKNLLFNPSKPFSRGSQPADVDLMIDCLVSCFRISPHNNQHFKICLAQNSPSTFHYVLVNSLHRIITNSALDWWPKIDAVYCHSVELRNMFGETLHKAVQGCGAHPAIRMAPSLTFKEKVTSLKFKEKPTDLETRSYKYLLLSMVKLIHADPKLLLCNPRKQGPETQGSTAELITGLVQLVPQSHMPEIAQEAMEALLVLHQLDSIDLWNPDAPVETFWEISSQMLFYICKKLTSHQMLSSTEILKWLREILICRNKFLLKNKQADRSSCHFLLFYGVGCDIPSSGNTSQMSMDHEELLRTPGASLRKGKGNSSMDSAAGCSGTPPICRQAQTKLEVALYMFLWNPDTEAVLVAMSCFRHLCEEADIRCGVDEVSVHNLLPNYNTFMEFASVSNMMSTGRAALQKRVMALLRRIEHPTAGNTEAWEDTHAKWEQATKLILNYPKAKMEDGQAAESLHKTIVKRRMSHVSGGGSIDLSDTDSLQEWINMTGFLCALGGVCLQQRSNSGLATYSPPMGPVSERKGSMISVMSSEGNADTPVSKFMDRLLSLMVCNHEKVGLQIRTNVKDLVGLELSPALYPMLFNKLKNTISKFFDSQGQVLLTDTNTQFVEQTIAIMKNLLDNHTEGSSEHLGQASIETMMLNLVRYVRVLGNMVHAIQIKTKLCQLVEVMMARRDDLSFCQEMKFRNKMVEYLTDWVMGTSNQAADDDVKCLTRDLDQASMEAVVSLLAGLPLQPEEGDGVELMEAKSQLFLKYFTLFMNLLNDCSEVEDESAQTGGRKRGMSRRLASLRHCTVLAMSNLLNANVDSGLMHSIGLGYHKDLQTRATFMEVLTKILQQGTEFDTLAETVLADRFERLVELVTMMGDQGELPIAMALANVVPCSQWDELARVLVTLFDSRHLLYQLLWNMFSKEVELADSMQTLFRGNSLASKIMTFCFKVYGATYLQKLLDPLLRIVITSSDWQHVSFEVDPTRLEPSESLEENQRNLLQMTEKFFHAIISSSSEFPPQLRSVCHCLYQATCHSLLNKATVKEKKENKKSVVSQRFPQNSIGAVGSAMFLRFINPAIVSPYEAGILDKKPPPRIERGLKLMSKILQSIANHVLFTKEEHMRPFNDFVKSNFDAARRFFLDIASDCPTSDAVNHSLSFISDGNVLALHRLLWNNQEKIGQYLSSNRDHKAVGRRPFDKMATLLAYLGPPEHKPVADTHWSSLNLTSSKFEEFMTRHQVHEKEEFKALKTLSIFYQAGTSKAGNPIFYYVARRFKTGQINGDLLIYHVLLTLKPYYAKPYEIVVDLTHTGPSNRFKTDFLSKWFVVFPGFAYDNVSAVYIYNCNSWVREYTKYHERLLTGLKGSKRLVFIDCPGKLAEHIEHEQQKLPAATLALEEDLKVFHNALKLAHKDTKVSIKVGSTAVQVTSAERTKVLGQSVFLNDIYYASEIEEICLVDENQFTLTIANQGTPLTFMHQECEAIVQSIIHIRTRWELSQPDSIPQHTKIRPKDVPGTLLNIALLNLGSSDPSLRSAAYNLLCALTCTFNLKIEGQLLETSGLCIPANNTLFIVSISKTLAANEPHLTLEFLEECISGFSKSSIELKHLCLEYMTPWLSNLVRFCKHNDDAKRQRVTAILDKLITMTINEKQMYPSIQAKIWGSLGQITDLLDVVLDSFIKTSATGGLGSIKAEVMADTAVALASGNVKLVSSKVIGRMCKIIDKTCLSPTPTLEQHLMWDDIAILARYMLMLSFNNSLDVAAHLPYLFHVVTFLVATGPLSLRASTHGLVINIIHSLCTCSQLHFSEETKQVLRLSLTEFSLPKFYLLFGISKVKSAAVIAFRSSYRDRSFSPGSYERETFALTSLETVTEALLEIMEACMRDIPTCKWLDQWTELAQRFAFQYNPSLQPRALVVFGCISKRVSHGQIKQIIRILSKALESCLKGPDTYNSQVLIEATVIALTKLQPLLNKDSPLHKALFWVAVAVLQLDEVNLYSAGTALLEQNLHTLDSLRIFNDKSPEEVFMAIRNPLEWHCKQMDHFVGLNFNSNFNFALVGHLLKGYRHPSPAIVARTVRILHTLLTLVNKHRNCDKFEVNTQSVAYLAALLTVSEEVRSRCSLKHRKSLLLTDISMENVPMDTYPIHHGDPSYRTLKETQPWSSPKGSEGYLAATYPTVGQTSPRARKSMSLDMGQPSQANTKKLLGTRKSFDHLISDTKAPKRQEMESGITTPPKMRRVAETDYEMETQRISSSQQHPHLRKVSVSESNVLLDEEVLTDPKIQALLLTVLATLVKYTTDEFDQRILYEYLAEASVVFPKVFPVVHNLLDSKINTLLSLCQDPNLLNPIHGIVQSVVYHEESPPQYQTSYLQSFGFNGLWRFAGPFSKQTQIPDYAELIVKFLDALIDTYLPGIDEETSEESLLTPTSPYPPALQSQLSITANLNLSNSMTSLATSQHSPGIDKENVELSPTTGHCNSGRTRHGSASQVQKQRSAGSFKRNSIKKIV
Chain of UniProt Q13330 (Q13330 whole entry, looked up): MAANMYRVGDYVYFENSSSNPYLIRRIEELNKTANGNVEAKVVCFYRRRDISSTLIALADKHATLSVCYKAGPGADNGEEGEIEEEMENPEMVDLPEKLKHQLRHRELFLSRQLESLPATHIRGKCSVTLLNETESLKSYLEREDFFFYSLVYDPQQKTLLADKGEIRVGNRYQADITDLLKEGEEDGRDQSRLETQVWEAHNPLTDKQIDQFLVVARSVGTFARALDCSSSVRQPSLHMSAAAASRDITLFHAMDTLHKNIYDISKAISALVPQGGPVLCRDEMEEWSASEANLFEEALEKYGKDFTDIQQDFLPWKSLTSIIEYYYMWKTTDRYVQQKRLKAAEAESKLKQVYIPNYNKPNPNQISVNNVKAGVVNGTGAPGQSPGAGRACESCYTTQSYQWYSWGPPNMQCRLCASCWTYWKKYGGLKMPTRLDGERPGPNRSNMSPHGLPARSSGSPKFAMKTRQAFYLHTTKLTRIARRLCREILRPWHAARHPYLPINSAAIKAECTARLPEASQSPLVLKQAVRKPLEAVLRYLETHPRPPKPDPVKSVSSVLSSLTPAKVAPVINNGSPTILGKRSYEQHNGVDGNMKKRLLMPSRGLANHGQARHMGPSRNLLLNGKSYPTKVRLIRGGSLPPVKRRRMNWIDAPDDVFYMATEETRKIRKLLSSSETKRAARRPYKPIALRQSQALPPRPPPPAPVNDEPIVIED
Chain of UniProt Q9UDX5 (Q9UDX5 whole entry, looked up): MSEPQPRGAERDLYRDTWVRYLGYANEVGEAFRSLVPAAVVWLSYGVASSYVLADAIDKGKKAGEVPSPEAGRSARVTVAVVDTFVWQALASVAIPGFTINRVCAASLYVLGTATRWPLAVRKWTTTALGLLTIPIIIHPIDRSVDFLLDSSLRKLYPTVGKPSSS
Chain of UniProt Q9H4L5 (Q9H4L5 whole entry, looked up): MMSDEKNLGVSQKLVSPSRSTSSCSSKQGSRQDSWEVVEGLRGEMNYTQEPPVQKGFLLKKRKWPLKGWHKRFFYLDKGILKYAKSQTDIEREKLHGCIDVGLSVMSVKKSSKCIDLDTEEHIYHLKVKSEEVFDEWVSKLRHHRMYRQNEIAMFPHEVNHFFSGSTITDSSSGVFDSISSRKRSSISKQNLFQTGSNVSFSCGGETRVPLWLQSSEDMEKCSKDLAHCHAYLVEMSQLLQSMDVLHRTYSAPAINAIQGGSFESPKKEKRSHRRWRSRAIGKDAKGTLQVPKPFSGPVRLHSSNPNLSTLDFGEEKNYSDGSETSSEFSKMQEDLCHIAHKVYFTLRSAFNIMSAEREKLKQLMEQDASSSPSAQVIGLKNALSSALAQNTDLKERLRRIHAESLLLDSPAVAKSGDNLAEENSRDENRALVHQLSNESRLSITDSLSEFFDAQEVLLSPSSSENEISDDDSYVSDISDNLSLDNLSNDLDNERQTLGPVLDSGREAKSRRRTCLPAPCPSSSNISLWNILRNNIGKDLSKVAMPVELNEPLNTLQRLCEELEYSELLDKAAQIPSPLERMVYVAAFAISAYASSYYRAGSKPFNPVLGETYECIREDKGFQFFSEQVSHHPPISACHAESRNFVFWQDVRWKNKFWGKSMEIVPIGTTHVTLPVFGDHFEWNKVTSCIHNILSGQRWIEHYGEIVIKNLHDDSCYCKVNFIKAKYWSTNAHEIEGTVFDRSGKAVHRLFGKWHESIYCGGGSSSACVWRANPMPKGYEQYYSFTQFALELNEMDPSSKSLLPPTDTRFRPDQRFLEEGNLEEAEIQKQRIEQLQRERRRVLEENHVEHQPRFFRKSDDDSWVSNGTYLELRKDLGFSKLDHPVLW
Chain of UniProt Q9H857 (Q9H857 whole entry, looked up): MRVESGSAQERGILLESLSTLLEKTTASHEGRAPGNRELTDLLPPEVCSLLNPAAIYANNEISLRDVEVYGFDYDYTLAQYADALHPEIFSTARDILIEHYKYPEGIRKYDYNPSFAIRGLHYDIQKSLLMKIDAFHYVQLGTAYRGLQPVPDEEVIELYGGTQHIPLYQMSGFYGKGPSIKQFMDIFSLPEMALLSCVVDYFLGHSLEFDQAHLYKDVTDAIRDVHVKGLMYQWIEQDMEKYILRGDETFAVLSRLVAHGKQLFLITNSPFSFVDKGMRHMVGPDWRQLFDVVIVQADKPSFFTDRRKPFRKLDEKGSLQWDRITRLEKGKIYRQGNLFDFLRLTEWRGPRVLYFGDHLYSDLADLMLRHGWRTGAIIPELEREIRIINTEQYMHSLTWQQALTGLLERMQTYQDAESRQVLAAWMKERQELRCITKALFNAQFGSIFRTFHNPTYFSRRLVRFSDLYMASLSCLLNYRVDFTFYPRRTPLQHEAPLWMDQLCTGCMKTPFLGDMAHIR

Target | log2 fold change [1] | log2 fold change [2] | log2 fold change [3] | log2 fold change [4] | log2 fold change [5] | log2 fold change [6] | log2 fold change [7] | log2 fold change [8] | log2 fold change [9] | log2 fold change [10] | log2 fold change [11] | log2 fold change [12] | log2 fold change [13] | log2 fold change [14] | log2 fold change [15] | log2 fold change [16] | log2 fold change [17] | log2 fold change [18] | log2 fold change [19] | log2 fold change [20]
NT5DC2 isoform 2 (UniProt Q9H857) | 0 | 0.069 | 0.001 | 0.011 | -0.028 | -0.01 | 0.034 | 0.03 | -0.017 | 0.117 | -0.037 | 0.02 | 0.026 | 0.007 | 0.032 | -0.037 | -0.035 | 0.013 | -0.001 | -0.055
NGLY1 (UniProt Q96IV0) | 0.015 | 0.01 | 0.043 | -0.102 | -0.034 | 0.002 | 0.09 | -0.02 | 0.013 | 0.024 | -0.041 | -0.089 | -0.013 | 0.022 | 0 | -0.009 | 0.111 | 0.002 | 0.001 | -0.044
MTFP1 (UniProt Q9UDX5) | -0.025 | 0.031 | 0.012 | 0.036 | 0.041 | 0.061 | -0.421 (active) | 0.041 | -0.042 | 0.004 | -0.087 | -0.006 | 0.053 | 0.145 | 0.007 | -0.037 | 0.102 | -0.032 | 0.003 | -0.011
NCOR2 (UniProt C9J0Q5) | 0.006 | 0.021 | 0.024 | 0.009 | 0.009 | 0.056 | 0.019 | 0.036 | -0.026 | 0.032 | 0.024 | -0.035 | -0.013 | 0.045 | -0.001 | -0.002 | 0.006 | 0.036 | 0.017 | 0.049
OSBPL3 isoform 2 (UniProt Q9H4L5) | 0.018 | 0.01 | 0.005 | -0.053 | -0.139 | 0.025 | -0.013 | -0.068 | 0.04 | 0.018 | -0.013 | -0.161 | 0.056 | -0.11 | -0.033 | 0.03 | 0.052 | -0.043 | -0.002 | 0.206
MTA1 (UniProt Q13330) | -0.022 | 0.011 | 0.008 | -0.005 | -0.007 | -0.003 | 0.013 | -0.061 | 0.018 | 0.036 | 0.007 | -0.045 | 0.013 | 0.008 | -0.01 | -0.005 | 0.098 | -0.026 | 0.023 | -0.023
MRPS12 (UniProt O15235) | 0.062 | 0.035 | 0.003 | 0.045 | 0.011 | 0.001 | -0.038 | 0.001 | 0.016 | 0.028 | -0.015 | 0.026 | -0.021 | 0.015 | 0.067 | 0.011 | -0.168 | -0.027 | -0.053 | -0.032
OLA1 (UniProt Q9NTK5) | 0.025 | 0.001 | 0.012 | -0.047 | -0.029 | 0.04 | -0.135 | 0.035 | -0.003 | 0.026 | -0.002 | -0.095 | 0.019 | -0.029 | -0.02 | 0.008 | -0.004 | 0.017 | 0.011 | -0.026
NCAPH2 (UniProt Q6IBW4) | -0.044 | 0.027 | 0.058 | 0.027 | -0.002 | -0.014 | -0.032 | 0.02 | 0.001 | 0.03 | 0.038 | -0.193 | 0 | 0.005 | -0.084 | 0.064 | -0.039 | -0.027 | 0.01 | -0.048
NF1 (UniProt P21359) | 0.019 | 0.024 | 0.029 | -0.044 | -0.048 | 0.031 | -0.035 | -0.041 | 0.001 | -0.029 | 0.03 | -0.098 | 0.029 | 0.012 | 0.009 | 0.026 | -0.267 | 0.03 | 0.006 | 0.058
NAA30 (UniProt Q147X3) | 0.001 | 0.009 | 0.037 | 0.043 | 0.012 | -0.058 | -0.022 | 0.043 | -0.003 | 0.045 | -0.03 | 0.051 | -0.023 | 0.002 | 0.023 | -0.032 | 0.008 | 0.039 | -0.066 | 0.015
PAK4 (UniProt O96013) | -0.016 | -0.06 | -0.005 | -0.131 | -0.134 | 0.259 | 0.02 | 0.3 | -0.018 | 0.063 | -0.019 | -0.038 | 0.27 | 0.441 | -0.021 | -0.173 | -0.057 | 0.002 | 0.241 | -0.027
